The list is not random: actives were taken first. Their share in the collection is about 2.4%.
M1 ag parental = M1 agonist counterscreen hit in parental CHO-K1 cells; Fluo-8 calcium fluorescence; scaled to maximal ATP response, vehicle zero; activation, % at 3 µM; 360,000 tested, 0.48% active; AID 602248; in the data active means activation above about 15%;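 further: untransfected CHO-K1 host cells lacking M1 receptor as counterscreen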
CHO-K1 Ca antag = counter-screen for M1 antagonists: effect in parental CHO-K1 cells. ATP-induced calcium, Fluo-8 fluorescence. inhibition, % at 3 µM. 360,000 tested, 0.6% active. AID 602250;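 active means inhibition above a per-plate cutoff, the plate's mean sample inhibition plus 3 SD, cut at about 24% in these data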
M1 ag = activates human CHRM1 receptor; CHO-K1 hM1, Fluo-8 calcium fluorescence, agonist mode; 0% DMSO, 100% acetylcholine EC100; activation, % at 3 µM; 360,000 tested, 0.33% active; AID 588814;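 active means activation above the run's mean compound activation plus 3 SD, cut at about 16% in these data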;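 further: peak over basal fluorescence ratio within a 140 s kinetic read after compound addition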
Target sequence (P11229 whole entry, looked up): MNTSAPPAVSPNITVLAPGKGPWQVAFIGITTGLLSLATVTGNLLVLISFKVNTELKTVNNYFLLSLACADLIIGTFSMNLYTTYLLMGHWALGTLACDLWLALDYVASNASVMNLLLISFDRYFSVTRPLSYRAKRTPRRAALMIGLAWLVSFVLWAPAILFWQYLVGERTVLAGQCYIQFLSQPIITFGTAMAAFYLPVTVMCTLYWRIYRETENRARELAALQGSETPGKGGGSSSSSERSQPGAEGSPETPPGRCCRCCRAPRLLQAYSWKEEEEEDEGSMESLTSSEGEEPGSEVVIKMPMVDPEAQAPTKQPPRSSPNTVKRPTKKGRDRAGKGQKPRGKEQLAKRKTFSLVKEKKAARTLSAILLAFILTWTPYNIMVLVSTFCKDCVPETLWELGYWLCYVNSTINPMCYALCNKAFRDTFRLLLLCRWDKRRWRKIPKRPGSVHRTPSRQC
CHRM1 antagonist = blocks human M1 muscarinic receptor | inhibition, % at 3 µM | CHO-K1 hM1, Fluo-8 calcium fluorescence, ACh EC80 antagonist | AID 588852 | 360,000 tested, 1.3% active | P11229;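 active means percent inhibition above its own plate's cutoff, namely the mean of that plate's compound wells plus 3 SD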;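 further: peak over basal fluorescence ratio during 140 s after agonist addition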
M1 PAM = human CHRM1 positive allosteric modulation; P11229; activation, % at 3 µM; AID 588819; CHO-K1 hM1, Fluo-8 calcium fluorescence, ACh EC20; 0% = ACh EC20, 100% = maximal ACh; 360,000 tested, 0.088% active; in the data active means activation above about 19%, passing the limit was not always enough
M1 PAM parental = counter-screen for M1 PAMs: effect in parental CHO-K1 cells. ATP EC20, Fluo-8 calcium fluorescence; 0% at ATP EC20, 100% at ATP max. 360,000 tested, 0.02% active. AID 602247. activation, % at 3 µM;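 active means activation above the run cutoff, the mean activation of all test compounds plus 3 SD, cut at about 40% in these data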;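 further: peak over basal fluorescence ratio in a 140 s read after ATP addition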
Large screens that a line does not name were inactive.

Cc1cc(/C=C(\C#N)C(=O)NCc2ccco2)c(C)n1-c1cccnc1	none
CC1CCN(C(=O)CN2C(=O)C(=O)N(C)C2=O)c2ccccc2S1 (stereo not given)	none
C[C@H](CO)N1C[C@H](C)[C@@H](CN(C)S(C)(=O)=O)OCc2cnnn2CCCC1=O	none
CCOc1ccc(NC(=S)Nc2ccccc2C2CC2)cc1	CHO-K1 Ca antag 26
CC(C)COC(=O)N(C)C[C@H]1OCc2cnnn2CCCC(=O)N([C@H](C)CO)C[C@H]1C	none
CCn1cc(C(=O)NCc2ccc(Cl)cc2)c(=O)c2cc(S(=O)(=O)N(C)C)ccc21	none
Cc1ccc(C(=O)NC(=S)NNC(=O)c2ccc([N+](=O)[O-])cc2)cc1	none
CC(C)(C)c1csc(NC(=O)C2=COCCO2)n1	CHRM1 antagonist 39.6
CCC(=O)N1CCc2cc(S(=O)(=O)CCC(=O)Nc3ccc(F)c(F)c3)ccc21	CHO-K1 Ca antag 34.9
OC(CCCN1CCCCC1)(c1ccccc1)c1ccc(C(F)(F)F)cc1 (stereo not given)	CHRM1 antagonist 82
Cc1cc(C(=O)CSc2nc3ccccc3[nH]2)c(C)n1Cc1ccco1	CHO-K1 Ca antag 27, CHRM1 antagonist 40
CC1Cc2nc(SCC(=O)c3ccccc3)n(Cc3ccccc3)c(=O)c2S1 (stereo not given)	none
Cn1c(=O)n(CCc2ccccc2)c(=O)c2c1nc1n2CCN1Cc1ccco1	CHRM1 antagonist 31.9
Cc1ccc(NC(=S)NC(=O)c2ccc(-c3ccc(Cl)cc3)o2)c(O)c1	none
Cc1noc(C)c1CSCC(=O)Nc1cc(S(=O)(=O)N2CCOCC2)ccc1OC(C)C	none
CC1CN(C(=O)COc2ccc3c(-c4ccccc4)cc(=O)oc3c2)CC(C)O1 (stereo not given)	CHRM1 antagonist 29.4
O=C(CCc1ccccc1)NNC(=S)NC(=O)c1ccccc1	none
O=C(NNC(=O)c1cc(-c2cccc(Br)c2)nc2ccccc12)c1csc(N2CCOCC2)n1	none
CCN=C(NCC)SC1CC(=O)N(c2cccc(OC)c2)C1=O (stereo not given)	CHRM1 antagonist 32
O=C(O)CC(C(=O)OC1CCCCC1)N1CCOCC1 (stereo not given)	CHO-K1 Ca antag 31.4
CC(C)C[C@H]1CN(CCCC[C@H]2CNC(=O)C(=O)N2CC2CCCCC2)C(=O)C(=O)N1CC1CCCCC1	none (no result: M1 ag, CHRM1 antagonist, M1 PAM)
CC(C)(C)NC(=S)NNC(=O)[C@H]1C[C@@H]1c1ccccc1	none
CCn1nccc1NC(=O)c1csc([C@@H]2C[C@H](O)[C@@H](CO)O2)n1	none
COc1ccc(NC(=O)c2cccc(S(=O)(=O)Nc3ccc(Br)cc3)c2)cn1	M1 ag parental 16
Cc1ccc(NC(=O)c2ccc3c(c2)N(CC(=O)NC(C)C)C(=O)C(C)(C)O3)cc1	none
Cc1occc(=O)c1OC(=O)Nc1ccc(Cl)c(Cl)c1	CHO-K1 Ca antag 29.2
O=C(O)c1ccc(N=Cc2c(O)ccc3oc4c(c23)CCCC4)cc1	none
CCCCNc1nc(NCc2ccccc2)nc2ccccc12	M1 ag parental 49, CHO-K1 Ca antag 54 (no result: M1 ag, CHRM1 antagonist, M1 PAM)
C[C@H](CO)N1C[C@H](C)[C@@H](CN(C)S(=O)(=O)c2cccs2)Oc2ccc(NC(=O)Nc3ccc4c(c3)OCO4)cc2C1=O	CHRM1 antagonist 41
CC(=N\NC(=O)c1ccc([N+](=O)[O-])cc1)/C(=N/O)C(=O)Nc1ccccc1	none
COc1cccc(CN(C)C(=O)C(Cc2ccccc2)NC(=O)c2ccccc2)c1OC (stereo not given)	CHRM1 antagonist 28.7
O=C(c1ccc(Cl)c(S(=O)(=O)N2CCc3ccccc32)c1)N1CCN(c2ccccc2O)CC1	CHRM1 antagonist 25
COc1ccc(OC)c(N2C(=O)c3cccnc3C2=O)c1	none
O=c1c2ccccc2nc(SCc2ccncc2)n1CC1CCCO1 (stereo not given)	none
CN(C)CCC#CC(O)(c1ccccc1)c1ccccc1	CHRM1 antagonist 65.0
CCC(=O)N1CCc2cc(S(=O)(=O)NCCC(=O)N3CCN(c4cccc(C)c4)C(C)C3)ccc21 (stereo not given)	M1 ag parental 16
CCNc1nc2c(c(=O)n(C)c(=O)n2C)n1Cc1ccc(Cl)cc1	CHRM1 antagonist 29
Cc1ccc(Cn2c(O)c(N=O)c3ccccc32)cc1	M1 ag 19.6
COc1ccc(/C=C/C(=O)Nc2cccc(C(C)=O)c2)cc1	M1 ag parental 19
COc1ccc(-c2ccc(CN3C(C)C(=O)N(Cc4cn(CC5CCCCC5)nn4)CCS3(=O)=O)cc2)cc1 (stereo not given)	CHO-K1 Ca antag 25
O=C(Cc1c(O)c2ccccc2[nH]c1=O)OC1CCCCC1	CHO-K1 Ca antag 24.5
O=C(CCCCN1CCCCC1)c1ccc2c(c1)Cc1ccccc1-2	none
CCc1cccc(C)c1NC(=S)NCC(c1cccnc1)N1CCOCC1 (stereo not given)	none
C[C@@H]1CN([C@H](C)CO)C(=O)CCCn2nncc2CO[C@H]1CN(C)C	none
O=C(COc1ccccc1)NC(=S)Nc1cccc2c(O)cccc12	M1 ag 19.1
CN1CCN(C(=O)/C(C#N)=C/c2ccc(F)cc2)CC1	none
CC(Oc1ccccc1)C(=O)OCC(=O)Nc1sccc1C(N)=O (stereo not given)	CHRM1 antagonist 40
CNc1nc2cc([N+](=O)[O-])c([N+](=O)[O-])cc2nc1NC	M1 ag parental 18, CHO-K1 Ca antag 39, CHRM1 antagonist 30
O=C(NCCS(=O)(=O)N1CCN(c2ccc(F)cc2)CC1)C12CC3CC(CC(C3)C1)C2	none
CCC1OC(C(C)C)Cc2[nH][nH]c(=O)c21 (stereo not given)	none (no result: M1 ag, CHRM1 antagonist, M1 PAM)
O=C(c1ccc2c(c1)OCO2)C1CCCN(C2CCN(CCc3ccccc3)CC2)C1 (stereo not given)	CHRM1 antagonist 74
CC1=Nc2ccccc2/C1=C/c1sc(=N)n(-c2nccs2)c1O	CHO-K1 Ca antag 25.5, CHRM1 antagonist 34.4
C=CCN(CC=C)CCCOc1ccccc1C(=O)OC	none
O=C(Nc1ccc(S(=O)(=O)N2CCCC2)cc1)c1ccc(CN2CCc3ccccc3C2)cc1	CHRM1 antagonist 39
COC(C[C@@H]1O[C@H]1C(=O)[C@@H](C)OCc1ccccc1)OC	none
O=C(Nc1cccc(S(=O)(=O)N2CCCC2)c1)[C@H]1C[C@H](O)[C@@H](CO)O1	none
COc1ccc(C(C(=O)NCc2ccccc2)N(Cc2ccco2)C(=O)c2snc(C(N)=O)c2N)cc1OC (stereo not given)	none
Cc1cccc(CN2CCCC(C(=O)c3ccc4c5c(cccc35)CC4)C2)n1 (stereo not given)	CHRM1 antagonist 94.5
COC1=CC(=NCl)C=CC1=NCl	none
O=C(O)c1cccc(S(=O)(=O)Nc2ccc(-c3ccccc3)cc2)c1	none

Compound activity: PubChem BioAssay, The Scripps Research Institute Molecular Screening Center
